From PubChem
Rows were chosen to be rich in hits. Some 2.4% of all compounds tested hit in one or more screens of this group.
M1 ag: agonists of human M1 muscarinic receptor | CHO-K1 hM1, Fluo-8 calcium fluorescence, agonist mode; 0% DMSO, 100% acetylcholine EC100 | activation, % at 3 µM | actives 0.33% (n = 360,000);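 active means activation above the run's mean compound activation plus 3 SD, cut at about 16% in these data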;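 further: peak over basal fluorescence ratio within a 140 s kinetic read after compound addition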
Target sequence (P11229 whole entry, looked up): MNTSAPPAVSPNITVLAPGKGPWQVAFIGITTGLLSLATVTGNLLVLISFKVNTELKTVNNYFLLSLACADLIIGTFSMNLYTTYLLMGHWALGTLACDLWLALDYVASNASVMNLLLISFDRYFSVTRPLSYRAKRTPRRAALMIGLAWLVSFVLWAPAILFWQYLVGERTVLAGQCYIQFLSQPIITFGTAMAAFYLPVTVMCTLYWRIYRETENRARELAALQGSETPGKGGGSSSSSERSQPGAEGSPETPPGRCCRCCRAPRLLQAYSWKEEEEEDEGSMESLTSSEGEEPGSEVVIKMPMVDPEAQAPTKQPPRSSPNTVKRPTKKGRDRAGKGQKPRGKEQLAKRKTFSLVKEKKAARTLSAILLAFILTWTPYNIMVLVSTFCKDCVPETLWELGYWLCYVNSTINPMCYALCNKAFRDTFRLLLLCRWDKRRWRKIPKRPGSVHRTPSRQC
CHO-K1 Ca antag: M1 antagonist counterscreen hit in parental CHO-K1 cells | ATP-induced calcium, Fluo-8 fluorescence | inhibition, % at 3 µM | actives 0.6% (n = 360,000);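 active means inhibition above a per-plate cutoff, the plate's mean sample inhibition plus 3 SD, cut at about 24% in these data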;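 further: 0% = DMSO plus EC80 ATP and 100% = DMSO alone without ATP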
CHRM1 antagonist: human CHRM1 antagonism; P11229; CHO-K1 hM1, Fluo-8 calcium fluorescence, ACh EC80 antagonist; inhibition, % at 3 µM; actives 1.3% (n = 360,000);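 active means percent inhibition above its own plate's cutoff, namely the mean of that plate's compound wells plus 3 SD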;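 further: peak over basal fluorescence ratio during 140 s after agonist addition; 0% = ACh EC80 plus DMSO and 100% = DMSO alone without agonist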
CHO-K1 Ca ag: counter-screen for M1 agonists: effect in parental CHO-K1 cells. Fluo-8 calcium fluorescence; scaled to maximal ATP response, vehicle zero. activation, % at 3 µM. actives 0.48% (n = 360,000). AID 602248; in the data active means activation above about 15%;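 further: untransfected CHO-K1 host cells lacking M1 receptor as counterscreen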
M1 PAM: human CHRM1 positive allosteric modulation; P11229; CHO-K1 hM1, Fluo-8 calcium fluorescence, ACh EC20; 0% = ACh EC20, 100% = maximal ACh; activation, % at 3 µM; actives 0.088% (n = 360,000); in the data active means activation above about 19%, passing the limit was not always enough
M1 PAM parental: M1 PAM counterscreen hit in parental CHO-K1 cells. actives 0.02% (n = 360,000). AID 602247. ATP EC20, Fluo-8 calcium fluorescence; 0% at ATP EC20, 100% at ATP max. activation, % at 3 µM;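 active means activation above the run cutoff, the mean activation of all test compounds plus 3 SD, cut at about 40% in these data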;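 further: peak over basal fluorescence ratio in a 140 s read after ATP addition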
Starred values were filed as active, the others as inactive.

`CCCCCCCC[n+]1cccc2c3ccccc3ccc21` gave M1 ag -4.4, CHO-K1 Ca antag 18.4, CHRM1 antagonist 97.9*, CHO-K1 Ca ag 2.6, M1 PAM -23.2 and M1 PAM parental -0.2.
CCCCN(C=O)c1c(CC)nc2c(OCc3ccc(Cl)cc3)cccn12 was read as M1 ag -8.1, CHO-K1 Ca antag -11.5, CHRM1 antagonist -1.7, CHO-K1 Ca ag 3.8, M1 PAM -9.5 and M1 PAM parental 24.6.
Screening O=S(=O)(NCC1CN(S(=O)(=O)c2c(F)cccc2F)C1)c1ccc2c(c1)OCCO2 returned M1 ag 0.3, CHO-K1 Ca antag -2.0, CHRM1 antagonist 23.9, CHO-K1 Ca ag 11.2, M1 PAM -15.7 and M1 PAM parental -6.8.
For COc1ccc(NC(=O)CSc2nnnn2C2CC3C=CC2C3)cc1 (stereo not given) the results were M1 ag -4.9, CHO-K1 Ca antag -12.3, CHRM1 antagonist -5.6, CHO-K1 Ca ag 2.7, M1 PAM 4.3 and M1 PAM parental 22.4.
Screening O=C(NCc1cccc(Cl)c1)c1ccc2c(c1)OCCO2 returned M1 ag -3.8, CHO-K1 Ca antag -14.9, CHRM1 antagonist -24.1, CHO-K1 Ca ag 0.9, M1 PAM 12.7 and M1 PAM parental 24.4.
`CSCC[C@H](NC(=O)N1CCn2c1nc1ccccc12)C(=O)NCC1CCCO1` (stereo not given in full) gave M1 ag -3.2, CHO-K1 Ca antag -13.8, CHRM1 antagonist 6.7, CHO-K1 Ca ag -0.8, M1 PAM -1.0 and M1 PAM parental -3.5.
For O=C(NNC(=O)c1cc(-c2ccccc2)nc2ccccc12)Nc1cccc(Cl)c1 the results were M1 ag -1.3, CHO-K1 Ca antag 6.8, CHRM1 antagonist 25.1*, CHO-K1 Ca ag 3.7, M1 PAM -11.3 and M1 PAM parental 9.9.
`COc1cccc(Nc2ccc(-n3ccnc3)nn2)c1` gave M1 ag 0.6, CHO-K1 Ca antag -2.6, CHRM1 antagonist -8.7, CHO-K1 Ca ag 15.3*, M1 PAM 11.2 and M1 PAM parental 14.1.
`Cc1cccc(C(=O)NN2S(=O)(=O)c3ccccc3S2(=O)=O)c1` gave M1 ag -2.5, CHO-K1 Ca antag -21.6, CHRM1 antagonist 32.9*, CHO-K1 Ca ag 0.8, M1 PAM 5.4 and M1 PAM parental 12.5.
Screening CCCCCOc1ccc(Br)cc1/C(C)=N/NC1=NCCN1 returned M1 ag -4.5, CHO-K1 Ca antag -4.8, CHRM1 antagonist 5.6, CHO-K1 Ca ag 1.1, M1 PAM -15.6 and M1 PAM parental 20.1.
COC(=O)CNC(=O)c1ccccc1C was read as M1 ag -2.2, CHO-K1 Ca antag 26.1*, CHRM1 antagonist 9.9, CHO-K1 Ca ag -0.2, M1 PAM -5.2 and M1 PAM parental -7.4.
Screening O=C(CCCC(=O)NNC(=O)Nc1ccccc1)NNC(=O)Nc1ccccc1 returned M1 ag -2.4, CHO-K1 Ca antag 28.4*, CHRM1 antagonist 9.6, CHO-K1 Ca ag -0.5, M1 PAM -8.1 and M1 PAM parental -17.5.
For COc1ccc(-c2cc(NC(C)=O)c3ncc(-c4ccccc4)n3c2)cc1OC the results were M1 ag 0.7, CHO-K1 Ca antag 29.1*, CHRM1 antagonist -0.6, CHO-K1 Ca ag 0.8, M1 PAM 5.6 and M1 PAM parental -15.9.
Screening CC(=O)C1=C(c2ccccc2)NC(=S)NC1c1cc(Cl)c(OC(C)C)c(Cl)c1 (stereo not given) returned M1 ag -0.9, CHO-K1 Ca antag 9.7, CHRM1 antagonist 0.3, CHO-K1 Ca ag 24.1*, M1 PAM 3.6 and M1 PAM parental 22.1.
`O=C(NCc1ccc(F)cc1)N1CCN(C(=O)c2ccccc2)CC1` gave M1 ag -4.7, CHO-K1 Ca antag -18.2, CHRM1 antagonist -8.5, CHO-K1 Ca ag 0.6, M1 PAM 5.1 and M1 PAM parental 17.0.
For Cc1ccc(NC(=O)CCn2ccc([N+](=O)[O-])n2)nc1 the results were M1 ag -6.8, CHO-K1 Ca antag -2.1, CHRM1 antagonist -6.3, CHO-K1 Ca ag -0.3, M1 PAM 3.7 and M1 PAM parental -7.5.
O=C(Nc1nc2ccccc2[nH]1)C1CC1 was read as M1 ag -2.4, CHO-K1 Ca antag -4.7, CHRM1 antagonist 5.4, CHO-K1 Ca ag -0.3, M1 PAM 1.4 and M1 PAM parental -9.6.
